Rows were chosen to be rich in hits. Some 15% of all compounds tested hit in one or more screens of this group.
Pf growth 48h: inhibits P. falciparum growth in the first generation, 48 h; actives 5.9% (n = 310,000); AID 504832; P. falciparum luciferase growth in erythrocytes, 48 h; Potency, µM (doses to about 28.7 µM), actives largely listed as inhibitors
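Erythrocytes infected with P. falciparum carrying an integrated firefly luciferase reporter (2% hematocrit, 0.1% parasitemia final) were exposed to compounds in RPMI 1640 with 0.5% Albumax at 37 C, 5% CO2. Growth inhibition was scored as reduced luminescence.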
Pf growth 96h: P. falciparum growth inhibition at 96 hour, primary screen for plastid delayed-death inhibitors; P. falciparum luciferase reporter growth, 96 h; Potency, µM (highest dose often 28.7 µM), hits mostly inhibitors; actives 6.9% (n = 320,000)
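Readout is luminescence from an integrated firefly luciferase in P. falciparum. Red cells, 2% hematocrit and 0.05% parasitemia final, were cultured with compound through two parasite generations (96 hours) at 37 C, 5% CO2.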
SARS PLpro yeast: blocks SARS-CoV papain-like protease in a yeast assay. S. cerevisiae expressing SARS-CoV PLpro, growth rescue. actives 0.19% (n = 330,000). AID 485353. Potency, µM (series often up to 32.9 µM), hits mostly activators; calls by dose curve; note: nearly all actives have a fitted effect of over 55% in size
HCMV antiviral: human cytomegalovirus inhibition; actives 4.5% (n = 410,000); activity change, negative = inhibition, % at 57.5 µM; HFF cells, HCMV-luciferase reporter, 72 h; active compounds read low; in the data active = activity change below about -60%; inconclusive = no clear call, values can overlap the other calls; inactive = above about -39%
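Two-dose cell screen: HFF monolayers treated with compounds and infected with luciferase-expressing HCMV at 1 PFU/cell, 72 h at 37C, then lysed for luciferase measurement.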
HCV inhibitor: blocks hepatitis C virus; Huh7.5.1 HCVcc-Cre infection, luciferase reporter, 44 h; Potency, µM (top dose mostly 41.8 µM), most hits filed as inhibitors; actives 3.4% (n = 340,000)
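Infectious HCV cell culture screen: compound-treated cells (1,000/well, pre-plated 4 h) are infected with HCVcc-Cre at roughly 0.5 moi and grown 44 h. Infection is quantified by luciferase signal after 15 min substrate incubation at room temperature.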
Sm TGR inh: inhibitors of Schistosoma mansoni thioredoxin glutathione reductase | actives 3% (n = 360,000) | Q962Y6 | Potency, µM (top dose mostly 114 µM), most hits filed as inhibitors | purified TGR, DTNB reduction, TNB absorbance 405 nm; note: nearly all actives have a fitted effect of over 60% in size
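TGR 20 nM + NADPH 100 uM (dispensed conc.), cpd preinc 15 min RT; start with NADPH (500 uM addition) then DTNB (15 mM addition). Kinetic TNB absorbance, 405 nm filter. Four-parameter Hill fit across titration.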
A number is an active result; – = inactive; ? = inconclusive; · = no result shown. Unless noted, calls come from the whole dose curve; as a rule, active = well fitted curve in the direction sought with a large enough effect; inconclusive = small, poorly fitted or top-dose-only effect, or another doubt; inactive = no such curve, though single readings can be large; an effect the other way counts as inactive or inconclusive.

SMILES	Pf growth 48h	Pf growth 96h	SARS PLpro yeast	HCMV antiviral	HCV inhibitor	Sm TGR inh
COc1cccc(-c2cn3ncsc3n2)c1	·	·	·	–	·	–
CCOc1ccc(NC(=O)CSc2ccc(-c3sc(-c4ccccc4)nc3C)nn2)cc1	·	·	·	–	·	–
COc1ccc2c(c1)C1(Nc3ccccc3-c3nc4ccccc4n31)C(=O)N2 (stereo unspecified)	0.41µM	·	–	–	–	–
Cc1noc(C)c1COc1cccc(C(=O)Nc2ccc(Br)cc2F)c1	·	·	–	–	2.82µM	·
O=C(CCn1c(=O)oc2ccccc21)Nc1ccc(N2CCOCC2)cc1	–	–	–	–	–	–
O=[N+]([O-])c1ccc(/C=N/Nc2ncc(Br)cn2)cc1	–	?	–	–	–	–
O=C(CSc1nc(-c2cccs2)nc2cc(=O)[nH]n12)Nc1cccc(C(F)(F)F)c1	·	·	·	–	·	–
COC(=O)c1ccc(COc2cc(O)c3c(c2)OC(C)(C)CC3=O)cc1	?	·	–	–	–	–
COc1ccc(C)cc1NC(C)C(=O)NC(=O)NC1CCCCC1 (stereo unspecified)	13µM	?	–	–	–	–
CC(C)(C)Cc1c(-c2cccc(Br)c2)nc2ccc(Br)cn12	·	·	·	–	·	·
COc1ccc(CCNCc2ccc(OC)c(OC)c2OC)cc1	·	–	–	–	–	–
Cn1c(N)c(C(=O)COC(=O)C2(c3ccc(F)cc3)CCCC2)c(=O)n(C)c1=O	4.1µM	2.3µM	–	–	?	–
CCCN(C(=O)CCSc1ccc(F)cc1)c1c(N)n(Cc2ccccc2)c(=O)[nH]c1=O	12µM	4.7µM	–	–	–	–
O=C(COc1ccccc1Cl)Nc1ccc(Cl)c(-c2nc3ccccc3o2)c1	·	·	·	–	·	–
CCOC(=O)c1[nH]c2ccccc2c1NC(=O)c1ccccc1OC	·	·	·	?	·	–
Cc1ccccc1OCC(=O)Nc1ccc(C(=O)Nc2ccccc2C(=O)O)cc1	?	?	–	-69.9	–	?
COc1ccc(N2CCN(S(=O)(=O)CCNC(=O)C3CCCCC3)CC2)cc1	–	–	–	–	–	–
Cc1c(N(C)C)nc2ccccc2c1N	–	–	–	–	–	–
O=C(CSc1nccc(=O)[nH]1)N1CCN(c2ccccc2)CC1	–	?	–	–	–	–
Cc1cccc(NC(=O)C2CCN(C(=O)N3CCOc4ccccc43)CC2)c1C	?	14.7µM	–	–	–	–
COc1cc(/C=N/N=C/c2cc(OC)c(O)c(OC)c2)cc(OC)c1O	10µM	4.1µM	–	–	–	?
Clc1ccc(Cn2ncc3c(N4CCN(c5ccccc5)CC4)ncnc32)cc1	·	·	·	-102	·	·
CCOc1cc(/C=N\Nc2nc(-c3ccc(C)cc3)c(NC(C)=O)s2)ccc1O	8.3µM	?	–	–	?	–
O=C(NCCc1ccc(O)c(O)c1)C1COc2ccccc2O1 (stereo unspecified)	?	–	–	?	?	4.5µM
C[C@@H]1CC[C@]2(C(=O)O)CC[C@]3(C)C(=CCC4[C@]56CC[C@@](O)(OC5)C(C)(C)C6CC[C@]43C)C2[C@H]1C (stereo partly specified)	?	–	–	·	2µM	–
SMILES	Pf growth 48h	Pf growth 96h	SARS PLpro yeast	HCMV antiviral	HCV inhibitor	Sm TGR inh
COc1cccc(Nc2nc3cc(C)ccc3nc2NS(=O)(=O)c2ccc(Cl)cc2)c1	·	·	·	–	·	–
CC(NC(=O)c1ccc(OC2CCN(S(=O)(=O)N(C)C)CC2)cc1)C1CC1 (stereo unspecified)	–	–	–	–	–	–
C#CCOCCOCCOCCNc1nc(N2CCN(C(=O)[C@H](CCCCN)n3cc([C@@H](N)C(C)CC)nn3)CC2)nc(N2CCN(C(=O)[C@H](CCCCN)n3cc([C@@H](N)CC(C)C)nn3)CC2)n1 (stereo partly specified)	–	–	–	?	–	40µM
CCNc1oc(COc2ccccc2F)nc1C#N	–	·	–	–	–	56µM
COc1ccc(F)cc1C(=O)C1CCCN(C(=O)c2cccc(N(C)C)c2)C1 (stereo unspecified)	5.9µM	?	–	?	–	–
O=C(Nc1nnc([C@@H]2C[C@H](O)[C@@H](CO)O2)s1)c1cccc(OC(F)(F)F)c1	·	·	·	-84.2	·	·
CCN(CC)c1nc2ccccc2c(N)c1-c1ccccc1	15µM	–	–	–	?	–

Screens deposited in PubChem BioAssay by National Center for Advancing Translational Sciences (NCATS).
